Shown is part of a subset that was picked to be rich in hits.
TTR transcr act – TTR transcription activation, primary screen; SH-SY5Y TTR promoter Gaussia luciferase, luminescence; 100% = recombinant luciferase protein wells; activation, % at 16.7 µM; 92,000 compounds, 1.3% hits;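 active = activation above the mean of all tested compounds plus 3 SD, cut at about 9.5% in these data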;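 also: cells exposed to compounds for one day before reading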
HuH7 TTR inh – decreases TTR transcription in HuH7 cells in activator counter-screen; shares compounds with TTR transcr act; HuH7 TTR promoter-Gaussia luciferase reporter, luminescence; inhibition, % at 16.7 µM; 1,100 compounds, 4% hits;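 active = average inhibition above the solvent-only control wells' mean plus 3 SD, cut at about 15% in these data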;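 also: inhibitors lower well luminescence so higher value means more inhibition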
TTR act confirm – confirmation of human transthyretin transcription activators; shares compounds with TTR transcr act; SHSY5Y TTR promoter Gaussia luciferase, luminescence; 100% = purified Lucia enzyme wells, no cells; activation, % at 16.7 µM; 1,100 tested, under 10 active; AID 1117280;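 active = mean activation above a set limit taken from the earlier primary screen, cut at about 11% in these data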
Numbers stand for hits; i = inactive.

SMILES	TTR transcr act	others
NC(=O)C12NC(Cc3ccccc31)c1ccccc12 (stereo not given)	i
CCOC(=O)C1=C(N)OC(CCl)=C(C#N)C1c1ccsc1 (stereo not given)	i
COC(=O)[C@]12C[C@H](CC(=O)NCC34CC5CC(CC(C5)C3)C4)C(=O)N(Cc3ccc(Cl)cc3Cl)C1=C[C@H](C(C)C)O[C@@H]2C1CC1	i
COC(=O)[C@@]1(C(C)C)N=C(c2cc(OC)c(OC)c(OC)c2)[C@]2(O1)C(=O)N(Cc1cn(Cc3ccccc3)nn1)c1ccc(F)cc12	i
O=C(c1cc(-c2ccccc2)nn1CC1CC(c2cccnc2)=NO1)N1CCOCC1 (stereo not given)	i
CCC(C(=O)NC1CCCC1)n1c(-c2ccccn2)nc2ccccc21 (stereo not given)	i
CN(Cc1ccc(Cl)cc1Cl)C(=O)Cc1ccc(S(=O)(=O)N2CCOCC2)s1	20	HuH7 TTR inh=i;TTR act confirm=i
COC[C@@H]1CCCN1c1ccc2c(c1)OCCCN(C1CC1)S2(=O)=O	i
CC(c1ccccc1)N1CC[C@H]2C=CC[C@@H](C(=O)Nc3ccc(F)c(F)c3)[C@H]2C1=O (stereo not given in full)	i
CCCCNC(=O)C[C@H]1C[C@@]2(C(=O)OC)C(=C[C@H](C(C)C)O[C@@H]2C2CC2)N(CCc2ccc(OC)c(OC)c2)C1=O	i
CCOCCCNS(=O)(=O)c1ccc(OC)c(Cl)c1Cl	12	HuH7 TTR inh=i;TTR act confirm=i
O=C(NCCCNC(=O)c1cnccn1)c1ccc(Cl)cc1	i
COC(=O)c1ccc(NC(=O)c2cccnc2)cc1	i
O=C(C1CCCCC1)N1CCC2CC1c1cc(Cl)ccc12 (stereo not given)	i
COC[C@@H]1CCCN1c1cccc2c1S(=O)(=O)N1CC[C@H](C1)O2	i
CC(=O)c1cc(-c2cccc(Cl)c2O)c(=O)n2c1CCC2	i
COc1ccc(/C=C(\C#N)C(=O)Nc2cc(C)c(Cl)cc2OC)cc1O	12	HuH7 TTR inh=i;TTR act confirm=i
CCOC(=O)C(NC(=O)N(C)C)(Nc1sc(C)c(CC)c1C#N)C(F)(F)F (stereo not given)	i
CC(=O)OCCN(C)c1cc(SC(C)C)c2nonc2c1[N+](=O)[O-]	18	HuH7 TTR inh=i;TTR act confirm=i
O=C1CCC[C@H]2Cc3nc4cccc(Cl)c4cc3C[C@]23CCCN13	i
C[C@H]1CCC(=O)N([C@H](COc2ccccc2)Cc2ccccc2)CC1	14	HuH7 TTR inh=i;TTR act confirm=i
O=C(NCCCc1ccccc1)OC1CC2CC1[C@H]1CCCCN1[C@H]2Cc1ccccc1 (stereo not given in full)	i
CCCCCCCCN1C(=O)[C@@H](CC(=O)N2CCCCC2)C[C@@]2(C(=O)OC)C1=C[C@H](C(C)C)O[C@@H]2C1CC1	i
CCNc1nc(NC(C)CC)nc(Oc2ccc(OCC)nn2)n1 (stereo not given)	12.6	HuH7 TTR inh=i;TTR act confirm=i
CCOC(=O)N1CCN(C(=O)C[C@H]2C[C@@]3(C(=O)OC)C(=C[C@H](C(C)C)O[C@@H]3C3CC3)N(CCc3ccc(OC)c(OC)c3)C2=O)CC1	i
SMILES	TTR transcr act	others
Cc1nc(NCCCn2ccnc2)c2oc3ccccc3c2n1	49	HuH7 TTR inh=i;TTR act confirm=i
O=c1cc(N2CCN(c3ccnc4cc(Cl)ccc34)CC2)[nH]c(=O)n1C1CCCCC1	i
CCNC(=O)Cc1ccc(Br)cc1	i
COC(=O)[C@]12C[C@H](CC(=O)N3CCSCC3)C(=O)N(CCc3ccc(OC)c(OC)c3)C1=C[C@H](C(C)C)O[C@@H]2C1CC1	i
CC(=O)c1csc(-c2ccccc2)n1	i
Cc1ccc(/C=N/NC(=O)c2n[nH]c3c2CCCC3)cc1	i
CCOc1ccc(Oc2nc(NCC(C)C)nc(OC)n2)nn1	i
Cc1ccc(-c2c(NC(=O)c3cccc(C)c3)nc3ncccn23)cc1	i
Clc1ccc([C@H]2OC[C@@]3(CNCc4ccccc4)CS[C@H](c4ccc(Cl)cc4)N23)cc1	i
O=c1ccncn1C1OC(CO)C(O)C1O (stereo not given)	13.2	HuH7 TTR inh=i;TTR act confirm=i
O=C(NCc1cccc(Cl)c1)O[C@H]1CC[C@@]23CCCN2C(=O)CCC[C@H]3C1	i
COc1ccc2nc(SCC(=O)C(C)(C)C)[nH]c2c1	i
O=C(NCc1nnc2c3ccccc3c(-c3ccccc3)nn12)c1ccccc1Cl	14	HuH7 TTR inh=i;TTR act confirm=i
COC(=O)[C@@]12CCCCC3=C1N(CCC3)C(=O)[C@H]2CC(=O)NCC12CC3CC(CC(C3)C1)C2	i
c1ccc(Cn2ccc3ccc(-c4ccc5ccn(Cc6ccc(-c7ccccc7)cc6)c5c4)cc32)cc1	i
O=C(NCc1ccc(C(F)(F)F)cc1)O[C@H]1CC[C@@]23CCCN2C(=O)CCC[C@H]3C1	i
O=C(O)c1ccc(-c2nc3scc(-c4ccccc4)c3c(=O)[nH]2)cc1	i
CCCC[C@H]1C2CC(OC(=O)Nc3ccccc3OC)C(C2)[C@H]2CCCCN21 (stereo not given in full)	i
CCOC(=O)N1CCN(c2cc(N(C)CCO)c([N+](=O)[O-])c3nonc23)CC1	i
COc1ccc(OC)c(N(CC(=O)Nc2ccccc2F)S(=O)(=O)c2ccccc2)c1	i
CN1CCN(C(=O)c2ccc(Cl)c(S(=O)(=O)N3CCCCC3)c2)CC1	i
COc1cccc(NC(=O)N(C2CCCCC2)C(C)c2cccs2)c1 (stereo not given)	13	HuH7 TTR inh=i;TTR act confirm=i
CC1CCCC(NC(=O)COC(=O)Cc2ccc(Cl)cc2)C1C (stereo not given)	i
COc1ccc(-c2noc3c2-c2nc(C(C)C)sc2CC3)cc1	i
Cc1c(-c2ccc(Cl)cc2)[n+](=O)c2c(n1[O-])CCCC2	i
SMILES	TTR transcr act	others
CCOC(=O)c1cnc2cc(-c3ccc(Br)cc3)nn2c1C	i
CC(=O)Nc1nc(COc2ccccc2)cs1	i
C[C@H]1[C@@H](OC(=O)Nc2ccccc2Cl)CC[C@@]23CCCN2C(=O)CCC[C@@H]13	i
O=C1CN(C(=O)NCC(=O)N[C@H](C(=O)O)c2ccccc2)c2ccccc2N1	i
CCOC(=O)[C@H]1[C@H]2COc3ccc(C)cc3[C@@H]2N2C(=O)c3cc(OC)c(OC)cc3NC(=O)[C@@]12C	i
CN(C)S(=O)(=O)c1cccc(NC(=O)COC(=O)CCOc2ccccc2)c1	i
Cc1nc(SCC(=O)c2ccccc2)c(C#N)c(-c2ccco2)c1C(=O)NCc1ccco1	i
COCc1cc(C)nc2sc(C(=O)Nc3ccccc3C)c(N)c12	i
O=C(c1nc2nc(-c3ccccc3)cc(C(F)(F)F)n2n1)N1CCCCC1	11	HuH7 TTR inh=i;TTR act confirm=i
Nc1nc(Nc2ccccc2)nc(N2CCOCC2)c1[N+](=O)[O-]	i
CCOC(=O)[C@H]1[C@H]2COc3ccc(Cl)cc3[C@@H]2N2C(=O)c3ccc(C)cc3NC(=O)[C@@]12C	13	HuH7 TTR inh=i;TTR act confirm=i
COc1ccc2cc3cc(C(=O)N4CCN(c5ccccn5)CC4)oc3nc2c1	i
CCOc1cc2[nH]c(=S)n(CCC(=O)NCc3ccc(OC)cc3)c(=O)c2cc1OCC	26	HuH7 TTR inh=i;TTR act confirm=i
N/C(=N\OC(=O)c1ccc2c(c1)OCO2)c1cccnc1	i
Cc1cccc(NC(=S)N2CCN(c3ccccn3)CC2)c1	i
CC(C)(C)OC(=O)C1[C@H](O)C=CC[C@H]1S(=O)c1ccccc1 (stereo not given in full)	i
CC(=O)COc1ccc2c(C)c(C)c(=O)oc2c1	13.8	HuH7 TTR inh=i;TTR act confirm=i
COc1cc(/C=C2/C(=N)N3OC(C)=CC3=NC2=O)ccc1OCCOc1ccc(C)cc1	i
CCOc1ccccc1N1CCN(C(=S)NC(=O)C23CC4CC(CC(C4)C2)C3)CC1	9.7	HuH7 TTR inh=i;TTR act confirm=i
COc1ccc(SCCc2nnc(-c3ccccc3)o2)cc1	i

From PubChem
